Among the data in PubChem BioAssay (Tox21) are Potency values, retold here.

Assay [1] in a line: qHTS assay to identify small molecule antagonists of the thyroid receptor (TR) signaling pathway - cell viability counter screen (AID 743064). Further: nearly all actives have a fitted effect of over 50% in size. Further: potency means the concentration at half of the fitted maximal effect. In short, it runs like this: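 Fluorescence from CellTiter-Fluor, added after 23.5 h exposure at 37 °C, reported viability of GH3.TRE-Luc cells co-treated with compound and 1 nM T3. Measured in the same wells as the luciferase TR readout.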
For orientation: Quantitative high-throughput screening tests each substance at several concentrations.

The nature of assay [2]: qHTS assay to identify small molecule antagonists of the thyroid receptor (TR) signaling pathway (AID 743065). Further: nearly all actives have a fitted effect of over 55% in size. Further: potency means the concentration at half of the fitted maximal effect. The gist of the method: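 GH3.TRE-Luc rat pituitary cells carrying two TR response elements driving luciferase were plated for 4 h, given compound plus 1 nM T3 (final), and incubated 23.5 h at 37 C. ONE-Glo luminescence measured reporter inhibition; CellTiter-Fluor fluorescence tracked cytotoxicity.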

Assay [3] concerns thyroid hormone receptor (rat, GH3 cells). Kind of assay: qHTS assay to identify small molecule agonists of the thyroid receptor (TR) signaling pathway (AID 743066; calls by dose curve; further: potency means the concentration at half of the fitted maximal effect).
A short description of assay [4]: qHTS assay to identify small molecule antagonists of the estrogen receptor alpha (ER-alpha) signaling pathway - cell viability counter screen (AID 743074; calls by dose curve;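 further: HEK293 cells carrying ER-alpha-UAS-bla reporter stimulated with 17beta-estradiol; nearly all actives have a fitted effect of over 45% in size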).
Assay [5] can be described thus: qHTS assay to identify small molecule antagonists of the estrogen receptor alpha (ER-alpha) signaling pathway using the BG1 cell line - cell viability counter screen (AID 743081).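 Further: compound given together with 17beta-estradiol as the ER stimulus; nearly all actives have a fitted effect of over 45% in size.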 Further: potency means the concentration at half of the fitted maximal effect.
The target of another assay is Aromatase (Homo sapiens) (UniProt P11511). Put plainly: qHTS assay to identify aromatase inhibitors (AID 743083). Further: nearly all actives have a fitted effect of over 55% in size.
Assay [6] deals with Estrogen receptor (Homo sapiens) (UniProt P03372). Kind of assay: qHTS assay to identify small molecule agonists of the estrogen receptor alpha (ER-alpha) signaling pathway (AID 743075; calls by dose curve;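 further: HEK293 GripTite cells with ER-alpha and UAS-driven beta-lactamase reporter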).
For assay [7] the target is unchanged. Put plainly: qHTS assay to identify small molecule agonists of the estrogen receptor alpha (ER-alpha) signaling pathway using the BG1 cell line (AID 743079). Further: nearly all actives have a fitted effect of over 20% in size. Further: potency means the concentration at half of the fitted maximal effect. The note with it: BG1Luc4E2 cells, ERE-luciferase agonist, 22 h; activation: at 70.3 µM (top of the series).
A short description of assay [8]: qHTS assay to identify small molecule antagonists of the estrogen receptor alpha (ER-alpha) signaling pathway using the BG1 cell line (AID 743080; calls by dose curve;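 further: BG1 cells stimulated with 17beta-estradiol alongside compound; nearly all actives have a fitted effect of over 25% in size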). The gist of the method:
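Luciferase inhibition measured with ONE-Glo after 30 min at RT in BG1Luc4E2 cells given test compounds and 17beta-estradiol for 21.5 h at 37 C; CellTiter-Fluor viability read in the same wells beforehand.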

Results filed as inconclusive are left out. Activity calls are given as the source filed them. Unless noted, the call rests on the fitted dose curve; in most records, active means well fitted curve in the direction sought with a large enough effect in the repeat runs; inconclusive means weak or mixed curves; inactive means no such curve, though single readings can be large; an effect the other way counts as inactive or inconclusive.

Aromatase (Homo sapiens), sequence (P11511 whole entry, looked up): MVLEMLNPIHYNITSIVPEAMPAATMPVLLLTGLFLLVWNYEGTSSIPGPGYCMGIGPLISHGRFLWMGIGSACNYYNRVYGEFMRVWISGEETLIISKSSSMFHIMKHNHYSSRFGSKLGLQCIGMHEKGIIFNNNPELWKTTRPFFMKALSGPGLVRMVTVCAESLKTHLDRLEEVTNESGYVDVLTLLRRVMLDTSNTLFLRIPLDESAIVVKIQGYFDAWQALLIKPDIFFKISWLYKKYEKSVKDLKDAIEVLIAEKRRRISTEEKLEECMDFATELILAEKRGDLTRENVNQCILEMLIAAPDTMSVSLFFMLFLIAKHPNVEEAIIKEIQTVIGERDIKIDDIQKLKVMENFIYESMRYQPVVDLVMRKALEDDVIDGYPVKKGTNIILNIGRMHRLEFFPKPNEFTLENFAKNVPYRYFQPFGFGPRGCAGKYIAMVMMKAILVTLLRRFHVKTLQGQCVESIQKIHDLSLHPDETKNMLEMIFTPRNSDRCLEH
Estrogen receptor (Homo sapiens), sequence (P03372 whole entry, looked up): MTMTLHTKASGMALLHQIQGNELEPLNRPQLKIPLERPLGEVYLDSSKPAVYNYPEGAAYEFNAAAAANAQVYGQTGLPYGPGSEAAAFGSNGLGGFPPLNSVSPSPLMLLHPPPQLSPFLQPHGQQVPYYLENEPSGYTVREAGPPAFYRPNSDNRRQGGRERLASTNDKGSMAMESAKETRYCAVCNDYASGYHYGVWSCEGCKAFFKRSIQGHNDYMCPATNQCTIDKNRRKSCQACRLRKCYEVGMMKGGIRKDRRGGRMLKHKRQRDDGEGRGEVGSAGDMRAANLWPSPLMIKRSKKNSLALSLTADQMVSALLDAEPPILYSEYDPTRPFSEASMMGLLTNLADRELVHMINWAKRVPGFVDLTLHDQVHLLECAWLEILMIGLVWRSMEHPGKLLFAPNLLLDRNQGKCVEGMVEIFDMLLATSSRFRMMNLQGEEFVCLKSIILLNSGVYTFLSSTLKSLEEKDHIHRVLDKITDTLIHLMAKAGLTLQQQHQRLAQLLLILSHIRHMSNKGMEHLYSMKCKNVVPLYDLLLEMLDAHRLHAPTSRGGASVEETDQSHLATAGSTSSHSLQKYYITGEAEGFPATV

In the case of `CCN(CC)CCOc1ccccc1OC`, the Potency entry (in assay [1]; in [2]; in [3]; in assay [4]; in assay [5]; with Aromatase (Homo sapiens)) was “inactive” throughout.
Turning to `Cc1c(O)cc2c(c1C)O[C@](C)(CCC[C@H](C)CCC[C@H](C)CCCC(C)C)CC2`, the Potency result in assay [1], in assay [2], in assay [3], in assay [4], in assay [6] and in assay [7] was “inactive” in each case. Further, the Potency result (in assay [8]; in assay [5]; in the assay with Aromatase (Homo sapiens)) was “inactive” in each case.
For `O=[n+]1ccn([O-])c2ccccc21`, the Potency entry in assay [1], in assay [2], in assay [3], in assay [4] and in assay [5] was “inactive” in each case.
Consider `C[C@]12C=CC(=O)C=C1CC[C@@H]1[C@@H]2[C@@H](O)C[C@@]2(C)[C@H]1CC[C@]2(O)C(=O)COC(=O)CCC(=O)O`, for which the Potency entry (in assay [1]; in assay [2]; in assay [3]; in assay [4]; in assay [6]; in the assay with Aromatase (Homo sapiens)) was “inactive” each time.
For the compound `CNC(=O)[C@H](Cc1c[nH]c2ccccc12)NC(=O)[C@@H](CC(=O)NO)CC(C)C`, the results for the Potency in assay [1] and in [5] were 1.68 µM (active) and 2.66 µM (active), respectively. Moreover, the Potency entry in assay [2], in assay [3] and in assay [4] was “inactive” each time.
As for `CC(=O)[C@@]1(O)CC[C@H]2[C@@H]3C=C(Cl)C4=CC(=O)[C@@H]5C[C@@H]5[C@]4(C)[C@H]3CC[C@@]21C`, the Potency entry in assay [1], in [2], in assay [3], in assay [4], in assay [6] and in [7] was “inactive” in each case. In addition, the Potency entry (in assay [8]; in assay [5]; with Aromatase (Homo sapiens)) was “inactive” in each case.
Take `CC(=O)[C@@]1(O)CC[C@H]2[C@@H]3C=C(Cl)C4=CC(=O)CC[C@]4(C)[C@H]3CC[C@@]21C`: the Potency entry (in assay [1]; in assay [3]; in assay [4]; in assay [6]; with Aromatase (Homo sapiens)) was “inactive” each time. Moreover, the Potency in assay [2] and in assay [7] was 29.8 µM (active) in each case.
With `CCC(=O)OCC(=O)[C@@]1(OC(=O)CC)[C@H](C)C[C@H]2[C@H]3[C@H]([C@@H](O)C[C@@]21C)[C@@]1(C)C=CC(=O)C=C1C[C@H]3Cl`, the Potency entry in [1], in assay [2], in assay [3], in assay [4], in assay [6] and in assay [5] was “inactive” each time. Also, the Potency entry in the assay with Aromatase (Homo sapiens) is “inactive”.
For `C=C(NC(=O)C(=C)NC(=O)c1csc(C2=N[C@@H]3c4csc(n4)[C@H]4NC(=O)c5csc(n5)[C@H]([C@](C)(O)[C@@H](C)O)NC(=O)[C@H]5CSC(=N5)C(=CC)NC(=O)C([C@@H](C)O)NC(=O)c5csc(n5)[C@]3(CC2)NC(=O)[C@H](C)NC(=O)C(=C)NC(=O)[C@H](C)NC(=O)C([C@@H](C)CC)NC2C=Cc3c([C@H](C)O)cc(nc3C2O)C(=O)O[C@@H]4C)n1)C(N)=O` (stereo partly specified), the values for the Potency in assay [1], in [2] and in assay [3] were 8.04 µM (active), 12.7 µM (active) and 5.69 µM (active), respectively. Further, the Potency result (in assay [4]; in assay [7]; in assay [8]; in the assay with Aromatase (Homo sapiens)) was “inactive” throughout.
Take `[O]=[Bi][O][Bi]=[O]`: the Potency entry (in assay [1]; in [2]; in assay [3]; in assay [4]; in [5]; in the assay with Aromatase (Homo sapiens)) was “inactive” throughout.
For the compound `C=C1CC2C3CCC4=CC(=O)C=C[C@]4(C)[C@@]3(F)[C@@H](O)C[C@]2(C)[C@@]1(O)C(=O)COC(C)=O` (stereo partly specified), the Potency result (in [1]; in [2]; in assay [3]; in assay [4]; in assay [6]; with Aromatase (Homo sapiens)) was “inactive” throughout.
For `CC(=O)Nc1c(I)c(C(=O)O)c(I)c(N(C)C(C)=O)c1I`, the Potency entry (in [1]; in assay [2]; in [3]; in assay [4]; in [5]; in the assay with Aromatase (Homo sapiens)) was “inactive” each time.
For the compound `CNC(=O)c1c(I)c(C(=O)NCC(=O)Nc2c(I)c(C(=O)O)c(I)c(C(=O)NCCO)c2I)c(I)c(N(C)C(C)=O)c1I`, the Potency result in [1], in assay [2], in assay [3], in [4] and in assay [5] was “inactive” in each case.
`C[C@]12CCC(=O)C=C1CC[C@@H]1[C@@H]2[C@@H](O)C[C@@]2(C)[C@H]1CC[C@]2(O)C(=O)COP(=O)(O)O`: the Potency result (in assay [1]; in [2]; in assay [3]; in assay [4]; in assay [5]; with Aromatase (Homo sapiens)) was “inactive” throughout. For the same compound, the Potency in assay [7] is 29.8 µM (active).
Regarding `C[C@H]1C[C@H]2[C@@H]3CCC4=CC(=O)C=C[C@]4(C)[C@@]3(F)[C@@H](O)C[C@]2(C)[C@@]1(O)C(=O)CCl`, the Potency entry in assay [1], in assay [2], in assay [3], in assay [4], in assay [6] and in assay [7] was “inactive” throughout. In addition, in the assay with Aromatase (Homo sapiens), the Potency entry was “inactive”.
As to `CO[C@@H]1[C@@H](O[C@@H]2O[C@H](C)[C@@H](O[C@H]3C[C@@](C)(O)[C@@H](OC(=O)CC(C)C)[C@H](C)O3)[C@H](N(C)C)[C@H]2O)[C@@H](CC=O)C[C@@H](C)C(=O)/C=C/C2OC2C[C@@H](C)OC(=O)C[C@H]1OC(C)=O` (stereo partly specified), the Potency in assay [1] was 29.8 µM (active); in [2] it was 23.7 µM (active). For the same compound, the Potency result (in assay [3]; in assay [4]; in assay [6]; in assay [8]; in the assay with Aromatase (Homo sapiens)) was “inactive” each time.
Take `C[C@@H]1C[C@H]2[C@@H]3CCC4=CC(=O)C=C[C@]4(C)[C@@]3(F)[C@@H](O)C[C@]2(C)[C@@]1(O)C(=O)COC(=O)c1cccc(S(=O)(=O)O)c1`: the Potency entry in assay [1], in assay [2], in assay [3], in assay [4], in assay [6] and in assay [5] was “inactive” in each case. For the same compound, the Potency entry with Aromatase (Homo sapiens) is “inactive”. Further, in assay [7], the Potency was 15 µM (active).
Consider `Cc1ccccc1CNc1ncnc2c1ncn2[C@@H]1O[C@H](CO)[C@@H](O)[C@H]1O`, for which the Potency result in assay [1], in assay [2], in assay [3], in assay [4], in [7] and in [8] was “inactive” each time. Also, the Potency entry in [5] is “inactive”.
For the compound `N[C@H](CC(=O)O)C(=O)O`, the Potency result in assay [1], in [2], in [3], in assay [4], in [6] and in [7] was “inactive” in each case. In addition, the Potency result (in [8]; in [5]; with Aromatase (Homo sapiens)) was “inactive” in each case.
Turning to `CC[C@H](C)[C@@H]1NC(=O)[C@H](Cc2ccc(O)cc2)NC(=O)[C@@H](N)CSSC[C@@H](C(=O)N2CCC[C@H]2C(=O)N[C@@H](CC(C)C)C(=O)NCC(N)=O)NC(=O)[C@H](CC(N)=O)NC(=O)[C@H](CCC(N)=O)NC1=O`, the Potency entry in [1], in assay [2], in assay [3], in [4], in assay [8] and in assay [5] was “inactive” each time. The Potency entry with Aromatase (Homo sapiens) was “inactive”.
Turning to `CC1(C)S[C@@H]2[C@H](NC(=O)C3(N)CCCCC3)C(=O)N2[C@H]1C(=O)O`, the Potency result (in assay [1]; in [2]; in assay [3]; in [4]; in assay [5]; in the assay with Aromatase (Homo sapiens)) was “inactive” each time.
As to `C=C1c2c(Cl)ccc(O)c2C(O)=C2C(=O)[C@]3(O)C(O)=C(C(N)=O)C(=O)[C@@H](N(C)C)[C@@H]3[C@@H](O)[C@H]12`, the Potency result in [1], in assay [2], in [3], in [4], in assay [6] and in [7] was “inactive” each time. Moreover, the Potency result (in assay [8]; in assay [5]; in the assay with Aromatase (Homo sapiens)) was “inactive” throughout.
